Most compounds without a hit are left out; they make up all but 4.6% or so of the library.
KLK7 zymogen act = proKLK7 (human) activation, primary screen | P49862 | purified proKLK7, EDANS-DABCYL substrate fluorescence; 100% is mature enzyme control, 0% vehicle | activation, % at 7 µM | actives 0.9% (n = 370,000) | AID 652039;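 active = activation above the mean of all tested compounds plus 3 SD, computed per campaign excluding outliers beyond control limits, cut at about 13% in these data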
GRIN3A LBD mod = modulators (binders) of human NR3A ligand-binding domain; AID 1259313; NR3A LBD differential scanning fluorimetry, Tm shift; 0% = protein alone, 100% = glycine-bound protein; Tm shift relative to glycine control, % at 25 µM; actives 2.5% (n = 340,000);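 active = melting temperature shift of at least 10% of the positive control shift, at one fixed dose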
ADAM17 inh = ADAM17 inhibition, QFRET primary screen. P78536. recombinant ADAM17, EDANS/DABCYL FRET peptide cleavage. inhibition, % at 6.95 µM. actives 0.83% (n = 370,000);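 active = inhibition above the mean of compounds lying between control limits plus 3 SD, set per campaign, cut at about 8.5% in these data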
Target sequence (P78536 215-824 limits assumed): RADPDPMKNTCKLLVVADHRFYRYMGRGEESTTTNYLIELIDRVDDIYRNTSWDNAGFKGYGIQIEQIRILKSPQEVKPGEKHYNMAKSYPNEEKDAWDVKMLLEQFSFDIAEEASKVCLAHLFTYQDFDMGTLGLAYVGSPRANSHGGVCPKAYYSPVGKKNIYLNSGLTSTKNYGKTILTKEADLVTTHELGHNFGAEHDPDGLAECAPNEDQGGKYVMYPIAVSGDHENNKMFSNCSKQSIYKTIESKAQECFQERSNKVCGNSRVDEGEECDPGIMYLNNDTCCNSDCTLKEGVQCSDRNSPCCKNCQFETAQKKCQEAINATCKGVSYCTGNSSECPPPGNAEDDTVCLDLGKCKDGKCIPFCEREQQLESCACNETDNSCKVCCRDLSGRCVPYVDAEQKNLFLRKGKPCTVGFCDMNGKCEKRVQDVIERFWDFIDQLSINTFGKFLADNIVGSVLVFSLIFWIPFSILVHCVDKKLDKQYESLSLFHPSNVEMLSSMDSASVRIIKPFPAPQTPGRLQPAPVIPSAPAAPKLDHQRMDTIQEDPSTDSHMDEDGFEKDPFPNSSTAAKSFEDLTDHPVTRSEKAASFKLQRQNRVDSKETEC
FAS TE block = FAS thioesterase (human) inhibition; P49327; recombinant FAS-TE, OMFH fluorogenic substrate, fluorescence endpoint; inhibition, % at 15 µM; actives 0.67% (n = 360,000); AID 602261;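 active = compounds whose normalised, plate-corrected inhibition of enzyme fluorescence in the single-dose primary screen is 50% or more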
ADAM10 inh = ADAM10 inhibition, QFRET primary screen | AID 720582 | inhibition, % at 7 µM | O14672 | recombinant ADAM10, EDANS/DABCYL FRET peptide cleavage, 3 h | actives 0.62% (n = 370,000);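 active = inhibition above a per-campaign cutoff equal to the mean of compounds falling between control-based bounds plus 3 SD, cut at about 20% in these data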
proKLK7 act conf = confirmation of human kallikrein-7 zymogen activators; shares compounds with KLK7 zymogen act; purified proKLK7, EDANS-DABCYL substrate fluorescence; scaled: vehicle 0, mature enzyme 100; activation, % at 7 µM; actives 68% (n = 3,200); AID 686949;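 active = activation, as change over the incubation, above the mean of all tested compounds plus 3 SD, cut at about 13% in these data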
EDANS interfere = optically interferes with EDANS-DABCYL signal, flagging KLK7 hits; activation, % at 7 µM; shares compounds with KLK7 zymogen act; EDANS-DABCYL substrate fluorescence interference, no enzyme, 4 h; solvent 0%, active enzyme control 100%; AID 686952; actives 80% (n = 3,200);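 active = activation above the all-compound mean plus 3 SD, ignoring values outside control-based bounds, cut at about 4.8% in these data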;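 also: value is the 4 h activation minus the activation read at time zero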
EDANS interf = EDANS fluorescence interference in dose response, no enzyme. shares compounds with KLK7 zymogen act. EDANS-DABCYL peptide fluorescence interference. EC50, µM. actives 20% (n = 250). AID 720493;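 active = compounds that raise the fluorescence signal in this interference counterscreen, with EC50 at or below 10 µM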;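 also: intact quenched peptide substrate alone read at 355 nm excitation and 520 nm emission; signal is fluorescence gain from T0 to T4 after four hours at room temperature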
Of the large screens only hits and unclear results are named; the others gave an inactive call (follow-up assays come after a bar, where shown).

O=C(COC(=O)c1cc(-c2ccco2)nc2ccccc12)NCc1ccccc1	KLK7 zymogen act 21.5 | proKLK7 act conf 51.5 | EDANS interfere 54.9
CC1(C)Oc2cc3oc(C(=O)O)cc(=O)c3cc2-c2ccccc21	KLK7 zymogen act 99.9 (no result: GRIN3A LBD mod) | proKLK7 act conf 68.1 | EDANS interfere 66.8
CN1CCC(N(C)S(=O)(=O)c2ccc(NC(=O)COc3cccc(C(F)(F)F)c3)cc2)CC1	none
COC(=O)[C@]12C[C@H](CC(=O)N3CCN(C(=O)C4CC4)CC3)C(=O)N(CCC3=CCCCC3)C1=C[C@H](C1CCCC1)O[C@@H]2C	none (no result: GRIN3A LBD mod, FAS TE block)
COC(CNC(=O)c1coc2nc3ccccc3nc12)OC	KLK7 zymogen act 47 | proKLK7 act conf 282 | EDANS interfere 269
O=C(Nc1ccc(OC(F)(F)F)cc1)Nc1c(-c2ccc(F)cc2)nc2ncccn12	none (no result: GRIN3A LBD mod, FAS TE block)
CN1CCC(N(C)C(=S)Nc2ccc(F)cc2)CC1	none
CCCn1c(NC(=O)c2ccccc2)nc(Cc2ccccc2)c1-c1ccc(OC)cc1	none (no result: GRIN3A LBD mod, FAS TE block)
CCOc1ccccc1/C=C/c1nc2ccccc2[nH]c1=O	KLK7 zymogen act 12.9 | proKLK7 act conf inactive | EDANS interfere inactive
O=C(Nc1nc2ncccn2c1-c1ccccc1)C1CC1	none (no result: GRIN3A LBD mod, FAS TE block)
CC(=O)N=c1c(C#N)cc2c(=O)n3ccccc3nc2n1CCCOC(C)C	KLK7 zymogen act 34.6 | proKLK7 act conf inactive | EDANS interfere inactive
O=C1NC(Cc2cnc[nH]2)C(=O)N2CCCC12 (stereo not given)	none (no result: GRIN3A LBD mod, FAS TE block)
CSc1ccc(/C=C/C(=O)OCC(=O)NC(C)C)cc1	KLK7 zymogen act 22 | proKLK7 act conf 17 | EDANS interfere 18
CC(C)NC(=O)N[C@H]1C[C@@H]2O[C@@H](CO)CC[C@@H]2O[C@@H]1CCc1ccc(-c2ccc(F)cc2)cc1	none (no result: GRIN3A LBD mod, FAS TE block)
Cc1[nH]c2ccccc2c1/C=C(\C#N)S(=O)(=O)c1ccccc1	KLK7 zymogen act 14 | proKLK7 act conf inactive | EDANS interfere inactive
COc1ccc(NC(=O)c2ccc(S(=O)(=O)N3CC(C)CC(C)C3)cc2)cc1S(N)(=O)=O (stereo not given)	KLK7 zymogen act 18 | proKLK7 act conf 24 | EDANS interfere 14 | EDANS interf inactive
CCCNC(=O)COC(=O)c1cc(-c2ccc(OC)cc2)nc2ccccc12	KLK7 zymogen act 52.0 | proKLK7 act conf inactive | EDANS interfere inactive
O=C1/C(=C\c2cc(Cl)c(O)c(Cl)c2)SC(=S)N1Cc1ccccc1	none
c1ccc(-c2c[nH]c3ccc(OCCN4CCOCC4)c(-c4ccccc4)c23)cc1	none (no result: GRIN3A LBD mod, FAS TE block)
CC(C)C1NC(C(=O)O)Cc2c1[nH]c1ccccc21 (stereo not given)	KLK7 zymogen act 30 | proKLK7 act conf 56 | EDANS interfere 49
Cc1noc(NS(=O)(=O)c2ccc(NC(=O)/C=C/c3ccc(C(C)C)cc3)cc2)c1C	none
COc1ccccc1OCCCCOc1ccccc1F	none
O=c1c(-c2ccccc2)coc2c(CN3CCCCC3)c(O)ccc12	KLK7 zymogen act 38 | proKLK7 act conf 65 | EDANS interfere 63
CC(C)Nc1nc(-c2ccccc2CO)c2sccc2n1	KLK7 zymogen act 22.1 (no result: GRIN3A LBD mod) | proKLK7 act conf 16.9 | EDANS interfere 10.9 | EDANS interf inactive
COc1ccc(-c2coc3c(CN4CCCCC4C)c(O)ccc3c2=O)cc1 (stereo not given)	KLK7 zymogen act 46 | proKLK7 act conf 69 | EDANS interfere 58
CNc1cncc(-c2ccc(F)c(F)c2)n1	KLK7 zymogen act 37 (no result: GRIN3A LBD mod) | proKLK7 act conf 16 | EDANS interfere 25
COc1ccc(-c2cc3nc[nH]c(=O)c3s2)cc1	KLK7 zymogen act 41 | proKLK7 act conf inactive | EDANS interfere 15
CCCCCCn1c(=O)[nH]c2nc3cc(N)ccc3nc2c1=O	KLK7 zymogen act 14 (no result: FAS TE block) | proKLK7 act conf 19 | EDANS interfere 20
CCCCC1C(C#N)=C(C)NC2=C1C(=O)CC(C)(C)C2 (stereo not given)	KLK7 zymogen act 41.0 | proKLK7 act conf 22.3 | EDANS interfere 25.3
COc1ccc(/C=C2\SC(=S)N(CCCC(=O)N3CCOCC3)C2=O)cc1OC	none
COc1cc2c(C#N)c(N3CCOCC3)nc(N)c2c(N)n1	KLK7 zymogen act 22 | proKLK7 act conf 21 | EDANS interfere 23
COc1ccc(CC(=O)N2CCc3cc(OC)c(OC)cc3C2O)cc1OC (stereo not given)	KLK7 zymogen act 14, GRIN3A LBD mod 10 | proKLK7 act conf inactive | EDANS interfere 4.1
C=CCNc1sc(C(=O)c2ccc(C)cc2)c(N)c1C#N	KLK7 zymogen act 185.6 | proKLK7 act conf 22.4 | EDANS interfere 15.0 | EDANS interf inactive
CC(=O)/C=C(\C)Nc1ccc(-c2cnc(-c3ccccc3)o2)cc1	KLK7 zymogen act 57 | proKLK7 act conf 63 | EDANS interfere 64
CC[C@@H](CCCCCC#N)CCC(=O)N(c1ccccc1)c1ccccc1	none (no result: GRIN3A LBD mod, FAS TE block)
Oc1ccccc1-c1cc(-c2ccc(F)cc2)n[nH]1	none
Cc1cccc(Cn2cc(CN3CC(N(C)CCCOC(=O)c4cc5ccccc5o4)CS3(=O)=O)nn2)c1 (stereo not given)	none (no result: GRIN3A LBD mod, FAS TE block)
Cc1oc2c(CN3CCCC3)c(O)ccc2c(=O)c1-c1ccc(Br)cc1	KLK7 zymogen act 15 | proKLK7 act conf 35 | EDANS interfere 30 | EDANS interf inactive
COc1ccc(-n2c(SCC(=O)Nc3ccc(S(=O)(=O)Nc4cc(C)nc(C)n4)cc3)nnc2-c2ccco2)cc1	none (no result: GRIN3A LBD mod, FAS TE block)
COC(=O)C1=C(C)N(C)C(=NCc2ccccc2)NC1c1cccc(Cl)c1 (stereo not given)	none (no result: GRIN3A LBD mod, FAS TE block)
N#Cc1c(N2CCOCC2)nc(N)c2c(N)nc3c(c12)CC(CCl)O3 (stereo not given)	KLK7 zymogen act 73 | proKLK7 act conf 76 | EDANS interfere 19 | EDANS interf inactive
CCOC(=O)c1cc2c(=O)n3cccc(C)c3nc2n(Cc2ccco2)c1=NC(=O)c1ccccc1	KLK7 zymogen act 24.3 | proKLK7 act conf 36.6 | EDANS interfere 36.1
O=C(Nc1ccc2c(c1)C(=O)NC2=O)c1ccc(S(=O)(=O)N2CCCC2)cc1	KLK7 zymogen act 86.4 | proKLK7 act conf 89.5 | EDANS interfere 39.5 | EDANS interf 8.5
CCOC(=O)c1cc(-c2ccc(Cl)cc2)nc2c1c(C)nn2CCC#N	none
COc1ccc(CN2C(=O)[C@@](O)(c3cccn3C)c3cc(Br)ccc32)cc1	none (no result: GRIN3A LBD mod, FAS TE block)
